Molecules are shown by their SMILES. The source made the active and inactive calls.

In one assay the test system is Wnt5a (protein binding on small-molecule microarray). In words: Wnt5a binders on small-molecule microarray, primary screen, biophysical, 635/667 nm fluorescence (AID 1142).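 Note: fluorescence read at 667 nm with signal to noise per printed feature.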 To be noted: 635 nm fluorescence, higher = more signal.
For the compound `CN(C)CCCC[C@@H]1NC(=O)[C@@H]2C[C@H](C(=O)NCc3ccc(F)cc3)[C@H](c3ccc(O)cc3)N2C1=O`, the composite z-score was determined as 0.939.
Compound `CC(=O)c1ccc(C(O)C2C=CC3C(=O)N(C)C(=O)C3N2NC(=O)OC(C)(C)C)cc1` (stereo unspecified) registered a composite z-score of 0.468.
Compound `CO[C@H]1O[C@H](CO)[C@@H](OC(=O)Nc2ccc3c(c2)OCO3)[C@@H]2OC(=O)[C@@H](Cc3ccccc3)C/C=C/C[C@H](Cc3ccccc3)C(=O)O[C@@H]12` gave a composite z-score of 0.465.
With `O=C1NC(=O)C2C1C=CC(C(O)c1cccc(O)c1)N2Nc1ccc(Cl)cc1Cl` (stereo unspecified), the composite z-score is -0.125.
On the same count and under the same terms, as for `Cc1ccc(S[C@]2(C(=O)NCCCN(C)C)CC(=O)N(Cc3ccccc3Cl)[C@@H]2c2ccc(CO)cc2I)cc1`, the figure is -0.256; as for `O=c1cccc(-c2ccccc2C(F)(F)F)o1`, 0.297; as for `COCCOC(=O)N1C(=O)[C@@]2(c3cc(C#CCC(C(=O)OC)C(=O)OC)ccc31)[C@H](c1ccc(OCCO)cc1)N1[C@H](c3ccccc3)[C@H](c3ccccc3)OC(=O)[C@H]1[C@@H]2C(=O)N1CCCCCCC1`, 0.803.
Regarding `C[C@H]1NC(=O)C([C@@H](C)OCc2ccccc2)NC(=O)[C@@]23C(=O)N[C@@H](Cc4ccccc4)C2[C@H](C)[C@@]2(C)O[C@H]2C3/C=C/C/C=C\CNC1=O` (stereo partly specified), the composite z-score was found to be 0.0077.
On the same count and under the same terms, the figure for `COCC(=C=CC[C@@H](O)c1cccc(OCCO)c1)C[C@@H](O)COCc1ccccc1` is 0.515; for `C=C(CCCC)C(=O)CC[C@H](OC(C)=O)c1ccccc1OCCO` it is 0.241.
For the compound `CCC[C@@H]1C=C(C(=O)OCC)[C@H](c2ccccc2)N1S(=O)(=O)c1ccc(C)cc1`, the composite z-score came out at 0.539.
On the same count and under the same terms, as for `COCCOC(=O)N1C(=O)[C@@]2(c3cc(C#CC4(O)CCCCCC4)ccc31)[C@H](C(=O)N1CCc3cc(OC)c(OC)cc3C1)[C@H]1C(=O)O[C@H](c3ccccc3)[C@H](c3ccccc3)N1[C@@H]2c1ccc(O)cc1`, the figure is 0.869.
On the same count and under the same terms, the figure for `Cc1ccc(F)cc1S(=O)(=O)N[C@@H]1CCN(Cc2ccc3c(c2)OCO3)C1` is -0.212; for `COCCOC(=O)N1C(=O)[C@@]2(c3cc(C#CC4(O)CCCCCC4)ccc31)[C@H](c1ccc(OCCO)cc1)N1[C@H](c3ccccc3)[C@H](c3ccccc3)OC(=O)[C@H]1[C@@H]2C(=O)N1CCCCCCC1` it is 0.539; for `CC(c1ccccc1)C(O)C1C=CC2C(=O)N(c3ccccc3)C(=O)C2N1Nc1ccc(C#N)cc1` (stereo unspecified) it is 0.644.
Still for that read-out and setting: as for `COC(=O)C(CC#Cc1ccc2c(c1)[C@]1(C(=O)N2)[C@H](c2ccc(O)cc2)N2[C@H](c3ccccc3)[C@H](c3ccccc3)OC(=O)[C@H]2[C@@H]1C(=O)N1CCc2cc(OC)c(OC)cc2C1)C(=O)OC`, the figure is 0.294; as for `C[N+](C)(C)CCCCCCNC(=O)[C@H]1C[C@H]2C(=O)NCC(=O)N2[C@H]1c1cccc(OCCO)c1`, -0.196.
Regarding `COC(=O)c1c(CC[C@@H](CO)NC(=O)N[C@@H](Cc2ccccc2)Cn2cc(-c3cncn3C)nn2)oc(C(C)=O)c1C(=O)OC`, the composite z-score is -0.245.
Consider `O=C1O[C@@H](c2ccccc2)[C@@H](c2ccccc2)N2[C@@H](c3ccc(O)cc3)[C@]3(C(=O)Nc4ccc(C#CC5=CCCCC5)cc43)[C@@H](C(=O)N3CCCCCCC3)[C@H]12`, for which the composite z-score is 0.0888.
Same read-out and setting: the figure for `COC(=O)C1=CC(CCCO)=CC(C2CC2)N(Cc2cccc(OC(F)(F)F)c2)C=C1C(=O)OC` (stereo unspecified) is 0.172; for `COCCOC(=O)N1C(=O)[C@@]2(c3cc(C#CCC(C(=O)OC)C(=O)OC)ccc31)[C@H](C(=O)N1CCCCCCC1)[C@H]1C(=O)O[C@H](c3ccccc3)[C@H](c3ccccc3)N1[C@@H]2c1ccccc1OCCO` it is 1.21.
`COCCOC(=O)N1C(=O)[C@@]2(c3cc(C#CCCO)ccc31)[C@H](c1ccccc1OCCO)N1[C@H](c3ccccc3)[C@H](c3ccccc3)OC(=O)[C@H]1[C@@H]2C(=O)N1CCc2cc(OC)c(OC)cc2C1` registered a composite z-score of 0.318.
The same measure, in the same setting: as for `COC(=O)[C@@H]1N=C(c2ccc(OCCCO)cc2)O[C@@H]1c1ccccc1CN=[N+]=[N-]`, the figure is -0.257; as for `COC(=O)[C@H](Cc1ccc(O)cc1)N1CC2=CCCC=C[C@@H]2[C@H]1[C@H](O)Cc1ccccc1`, 0.0799; as for `C=CC[C@@]1(C(=O)N(C)C)N=C(c2ccc(OCCCO)cc2)O[C@@H]1c1ccccc1`, 0.919.

Test system in a further assay: not listed separately
In words: cell viability in Huh7 cells, primary screen, cytotoxicity control for HCV replication inhibitor project, CellTiter-Glo luminescence, basal, 48 h (AID 1143).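 Note: Huh7 hepatoma cells carrying a hepatitis C replication reporter with no stimulus; test concentration not given here.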 To be noted: Huh7 HCV replicon, higher = more signal, called active from +8 up or from −8 down.
As for `CO[C@H]1O[C@H](CO)[C@@H](OC(=O)Nc2ccccc2)[C@@H]2OC(=O)[C@H](Cc3ccccc3)C/C=C/C[C@@H](Cc3ccccc3)C(=O)O[C@@H]12`, the z-score is -3.81 (inactive).
On the same count and under the same terms, as for `CCCCC(=C=CC[C@@H](O)c1ccc(OCCO)cc1)C[C@@H](O)c1ccccn1`, the figure is -1.31 (inactive); as for `C=CCC(OC(C)=O)[C@@H]1[C@@H](N(Cc2cccc3ccccc23)C(=O)c2ccc(-c3ccccc3)cc2)c2cc(OCCCO)ccc2N1C(=O)c1ccc2ccccc2n1` (stereo partly specified), -0.205 (inactive); as for `COCCOC(=O)N1C(=O)[C@@]2(c3cc(C#CC4(O)CCCCCC4)ccc31)[C@H](c1ccc(OCCO)cc1)N1[C@H](c3ccccc3)[C@H](c3ccccc3)OC(=O)[C@H]1[C@@H]2C(N)=O`, -4.15 (inactive).
Take `COc1ccc([Si](C)(C)[C@H]2[C@H](CCO)O[C@@]3(C(=O)N(Cc4ccc(N5CCOC5=O)cc4)c4ccccc43)[C@@H]2C)cc1`: the z-score was -3.29 (inactive).
For `Cc1c(-c2ccc(-c3ccc(Cl)c(Cl)c3)o2)nc(-c2ccccc2)c2c1CO[Si]2(C(C)C)C(C)C`, the z-score is -0.98 (inactive).
Turning to `O=C1OCCC=C[C@H]2OC34C=CCN(CCN5CCOCC5)C(=O)[C@H]3N(CCCO)C(=O)[C@@H]4C12` (stereo partly specified), the z-score was -2.19 (inactive).
With `COC(=O)[C@@]1(Cc2ccc(F)cc2)[C@H]2c3cc(C(=O)N(C)C)n(CCO)c3C[C@H]2CN1C(=O)c1ccccc1`, the z-score was -0.494 (inactive).
Turning to `CC(C)C[C@H]1NC(=O)[C@@H](C)NC(=O)[C@@]23C(=O)N[C@@H](Cc4ccccc4)C2[C@H](C)[C@@]2(C)O[C@H]2C3/C=C/C/C=C\CNC1=O` (stereo partly specified), the z-score is -0.332 (inactive).
`N#Cc1ccc(C(O)C2C=CC3C(=O)N(c4ccccc4)C(=O)C3N2Nc2ccc([N+](=O)[O-])cc2)cc1` (stereo unspecified): the z-score was -0.843 (inactive).
With `CN(C)CCCC[C@@H]1NC(=O)[C@@H]2C[C@H](C(=O)NCc3ccc(F)cc3)[C@H](c3ccc(O)cc3)N2C1=O`, the z-score is 0.0109 (inactive).
In the case of `CC(=O)c1ccc(C(O)C2C=CC3C(=O)N(C)C(=O)C3N2NC(=O)OC(C)(C)C)cc1` (stereo unspecified), the z-score is 0.847 (inactive).
On to `CO[C@H]1O[C@H](CO)[C@@H](OC(=O)Nc2ccc3c(c2)OCO3)[C@@H]2OC(=O)[C@@H](Cc3ccccc3)C/C=C/C[C@H](Cc3ccccc3)C(=O)O[C@@H]12`, for which the z-score is -2.26 (inactive).
The same measure, in the same setting: as for `O=C1NC(=O)C2C1C=CC(C(O)c1cccc(O)c1)N2Nc1ccc(Cl)cc1Cl` (stereo unspecified), the figure is -1.08 (inactive); as for `Cc1ccc(S[C@]2(C(=O)NCCCN(C)C)CC(=O)N(Cc3ccccc3Cl)[C@@H]2c2ccc(CO)cc2I)cc1`, -0.826 (inactive); as for `O=c1cccc(-c2ccccc2C(F)(F)F)o1`, -0.121 (inactive).
Take `COCCOC(=O)N1C(=O)[C@@]2(c3cc(C#CCC(C(=O)OC)C(=O)OC)ccc31)[C@H](c1ccc(OCCO)cc1)N1[C@H](c3ccccc3)[C@H](c3ccccc3)OC(=O)[C@H]1[C@@H]2C(=O)N1CCCCCCC1`: the z-score was -1.67 (inactive).
Turning to `C[C@H]1NC(=O)C([C@@H](C)OCc2ccccc2)NC(=O)[C@@]23C(=O)N[C@@H](Cc4ccccc4)C2[C@H](C)[C@@]2(C)O[C@H]2C3/C=C/C/C=C\CNC1=O` (stereo partly specified), the z-score was -1.16 (inactive).
On to `COCC(=C=CC[C@@H](O)c1cccc(OCCO)c1)C[C@@H](O)COCc1ccccc1`, for which the z-score was -0.825 (inactive).
With `C=C(CCCC)C(=O)CC[C@H](OC(C)=O)c1ccccc1OCCO`, the z-score is -4.57 (inactive).
In the case of `CCC[C@@H]1C=C(C(=O)OCC)[C@H](c2ccccc2)N1S(=O)(=O)c1ccc(C)cc1`, the z-score is -4.29 (inactive).
Take `COCCOC(=O)N1C(=O)[C@@]2(c3cc(C#CC4(O)CCCCCC4)ccc31)[C@H](C(=O)N1CCc3cc(OC)c(OC)cc3C1)[C@H]1C(=O)O[C@H](c3ccccc3)[C@H](c3ccccc3)N1[C@@H]2c1ccc(O)cc1`: the z-score is -1.83 (inactive).
Turning to `Cc1ccc(F)cc1S(=O)(=O)N[C@@H]1CCN(Cc2ccc3c(c2)OCO3)C1`, the z-score is -1.51 (inactive).
Take `COCCOC(=O)N1C(=O)[C@@]2(c3cc(C#CC4(O)CCCCCC4)ccc31)[C@H](c1ccc(OCCO)cc1)N1[C@H](c3ccccc3)[C@H](c3ccccc3)OC(=O)[C@H]1[C@@H]2C(=O)N1CCCCCCC1`: the z-score was -4.81 (inactive).
Regarding `CC(c1ccccc1)C(O)C1C=CC2C(=O)N(c3ccccc3)C(=O)C2N1Nc1ccc(C#N)cc1` (stereo unspecified), the z-score was -0.661 (inactive).
Take `COC(=O)C(CC#Cc1ccc2c(c1)[C@]1(C(=O)N2)[C@H](c2ccc(O)cc2)N2[C@H](c3ccccc3)[C@H](c3ccccc3)OC(=O)[C@H]2[C@@H]1C(=O)N1CCc2cc(OC)c(OC)cc2C1)C(=O)OC`: the z-score was -0.26 (inactive).
Turning to `C[N+](C)(C)CCCCCCNC(=O)[C@H]1C[C@H]2C(=O)NCC(=O)N2[C@H]1c1cccc(OCCO)c1`, the z-score was -0.103 (inactive).
As to `COC(=O)c1c(CC[C@@H](CO)NC(=O)N[C@@H](Cc2ccccc2)Cn2cc(-c3cncn3C)nn2)oc(C(C)=O)c1C(=O)OC`, the z-score is -3.29 (inactive).
Regarding `O=C1O[C@@H](c2ccccc2)[C@@H](c2ccccc2)N2[C@@H](c3ccc(O)cc3)[C@]3(C(=O)Nc4ccc(C#CC5=CCCCC5)cc43)[C@@H](C(=O)N3CCCCCCC3)[C@H]12`, the z-score was -4.91 (inactive).
On to `COC(=O)C1=CC(CCCO)=CC(C2CC2)N(Cc2cccc(OC(F)(F)F)c2)C=C1C(=O)OC` (stereo unspecified), for which the z-score is -1.15 (inactive).
Turning to `COCCOC(=O)N1C(=O)[C@@]2(c3cc(C#CCC(C(=O)OC)C(=O)OC)ccc31)[C@H](C(=O)N1CCCCCCC1)[C@H]1C(=O)O[C@H](c3ccccc3)[C@H](c3ccccc3)N1[C@@H]2c1ccccc1OCCO`, the z-score was -5.66 (inactive).

The values above are taken from PubChem BioAssay.
